SMILES strings stand for the structures. Among all 47,000 compounds or so, about 200 (0.43%) were called active. Not shown: some 1% with an inconclusive outcome.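 The calls were made as follows: active = inhibition of aggregate fluorescence above about 70%, also judged a hit by eye on the cell image (limit read from the data, passing the limit was not always enough); inconclusive = no rule stated for this call; inactive = not judged a hit on image review.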 The full list was thinned out, with actives kept by preference.

A short description of the test: removal of polyQ htt aggregates in HeLa – imaging, HeLa Exon1htt(103Q)mCFP, confocal imaging, primary screen (AID 853).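 Also: cells exposed to compound for three days before fixation.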 The conditions noted are these: aggregate imaging, at 1.5 µM; fraction fluorescence in grains: measured here: aggregate grain fluorescence fraction, stronger effect = lower value; inhibition: stronger effect = higher value.
Regarding `N#Cc1ccc(Cn2cc(C(=O)c3ccco3)c3ccccc32)cc1`, the fraction fluorescence in grains worked out at 6.7 and the inhibition is 83.1% (active).
In the same order, the values of `CC(C)c1ccc(OCC(=O)N2CCN(C)CC2)c(Br)c1` are 48.9 and -31% (inactive).
In the same order, the values of `CCN1CCN(C(=O)Cc2coc3cc(C)cc(C)c23)CC1` are 24 and -20.7% (inactive).
Consider `c1cc2c(cc1CCNC1CCCCCC1)OCO2`, for which the fraction fluorescence in grains was found to be 16.3 and the inhibition is 11.1% (inactive).
As for `COc1ccc(CCn2c(O)c(C=NC3CC3)c(=O)[nH]c2=O)cc1OC`, the fraction fluorescence in grains came out at 56 and the inhibition was -52.1% (inactive).

In general, inhibition refers to the change of the read-out against control, counted positive when it falls.

The values are drawn from PubChem BioAssay AID853 (Columbia University Molecular Screening Center, 2007).
